Laboratory results taken from PubChem BioAssay (Tox21).
Values joined by “and” are separate entries in the source; they are usually repeats but may differ in a detail not shown here. Identical values can stand only once. Inconclusive results are not listed. Where a call stands in place of a potency, no number is given. Some compounds were tested as several samples or in several runs, with calls that do not always agree. Active and inactive are the calls of the source. Calls come from the whole dose curve; as a rule, active = well fitted curve in the direction sought with a large enough effect in the repeat runs; inconclusive = weak or mixed curves; inactive = no such curve, though single readings can be large; an effect the other way counts as inactive or inconclusive.

Key:
[1] = Caspase-3/7 induction in HepG2 cells by small molecules, qHTS assay (AID 1346978); note: nearly all actives have a fitted effect of over 15% in size
Method in brief: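 Wild-type HepG2 cells, 2,000/well, settled 5 hr at 37 C and 5% CO2, then compound-treated for 17 hr; caspase-3/7 activity read by luminescent Caspase-Glo 3/7 after 30 min at room temperature.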

[2] = Caspase-3/7 induction in CHO-K1 cells by small molecules, qHTS cell viability counter screen (AID 1346979); note: nearly all actives have a fitted effect of over 35% in size; note: potency is the fitted concentration of half-maximal effect
Method in brief: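 Cytotoxicity counter screen run in parallel with the caspase-3/7 assay: CHO-K1 cells, 16hr compound treatment at 37C, then CellTiter-Fluor for 1hr before fluorescence reading.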

[3] = Caspase-3/7 induction in CHO-K1 cells by small molecules, qHTS assay (AID 1346980); note: nearly all actives have a fitted effect of over 15% in size
Method in brief: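 Wild-type CHO-K1 cells exposed to compounds for 17hr at 37 C, 5% CO2. Caspase-3/7 activity then measured by Caspase-Glo 3/7 luminescence after 30min at room temperature.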

[4] = Caspase-3/7 induction in HepG2 cells by small molecules, qHTS cell viability counter screen (AID 1346981); note: nearly all actives have a fitted effect of over 30% in size; note: potency is the fitted concentration of half-maximal effect
Method in brief: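 Steps: seed 2,000 HepG2 cells per well; incubate 5 hr at 37 C; pin-add compounds in DMSO; incubate 16 hr; add CellTiter-Fluor; after 1 hr at 37 C and 5% CO2, read fluorescence.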

[5] = target: Cytochrome P450 2D6 (Homo sapiens) (UniProt P10635); test: Cytochrome P450 Family 2 Subfamily D Member 6 (CYP2D6) small molecule antagonists: luciferase reporter qHTS assay (AID 1671196); note: nearly all actives have a fitted effect of over 50% in size; note: potency is the fitted concentration of half-maximal effect
Chain of Cytochrome P450 2D6 (Homo sapiens) (P10635 whole entry, looked up): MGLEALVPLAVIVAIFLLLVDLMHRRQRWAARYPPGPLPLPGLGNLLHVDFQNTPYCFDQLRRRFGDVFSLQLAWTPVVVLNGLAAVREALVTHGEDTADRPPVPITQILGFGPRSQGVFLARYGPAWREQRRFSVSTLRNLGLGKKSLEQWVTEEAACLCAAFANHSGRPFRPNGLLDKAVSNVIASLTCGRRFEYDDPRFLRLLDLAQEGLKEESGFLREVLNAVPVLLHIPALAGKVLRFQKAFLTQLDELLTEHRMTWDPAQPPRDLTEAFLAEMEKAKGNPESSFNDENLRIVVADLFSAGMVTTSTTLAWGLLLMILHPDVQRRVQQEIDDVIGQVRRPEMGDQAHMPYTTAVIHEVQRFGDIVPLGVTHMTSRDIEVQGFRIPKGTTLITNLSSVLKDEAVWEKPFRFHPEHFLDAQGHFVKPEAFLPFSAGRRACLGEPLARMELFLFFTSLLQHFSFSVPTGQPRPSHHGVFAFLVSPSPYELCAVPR
Method in brief: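 P450-Glo format: CYP2D6 converts a proluciferin substrate to luciferin in an NADPH-driven reaction lasting 1 h at room temperature. Light output, proportional to CYP2D6 activity, reflects interference by test chemicals.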

[6] = target: Cytochrome P450 2C19 (Homo sapiens) (UniProt P33261); test: Cytochrome P450 Family 2 Subfamily C Member 19 (CYP2C19) small molecule antagonists: luciferase reporter qHTS assay (AID 1671197); note: nearly all actives have a fitted effect of over 65% in size; note: potency is the fitted concentration of half-maximal effect
Chain of Cytochrome P450 2C19 (Homo sapiens) (P33261 whole entry, looked up): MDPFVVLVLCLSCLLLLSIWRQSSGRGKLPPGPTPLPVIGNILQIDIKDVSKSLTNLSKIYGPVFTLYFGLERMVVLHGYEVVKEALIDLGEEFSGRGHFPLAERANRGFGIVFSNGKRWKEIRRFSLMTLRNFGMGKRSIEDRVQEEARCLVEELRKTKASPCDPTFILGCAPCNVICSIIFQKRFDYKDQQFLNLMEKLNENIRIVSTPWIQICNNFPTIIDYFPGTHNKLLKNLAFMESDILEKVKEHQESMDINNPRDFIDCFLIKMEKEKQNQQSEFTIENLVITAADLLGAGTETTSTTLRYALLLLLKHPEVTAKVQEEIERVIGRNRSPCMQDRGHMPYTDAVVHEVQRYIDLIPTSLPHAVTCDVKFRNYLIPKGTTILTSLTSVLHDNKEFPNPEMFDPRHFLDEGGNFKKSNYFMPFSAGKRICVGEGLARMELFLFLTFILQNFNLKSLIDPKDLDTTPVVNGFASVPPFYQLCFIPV
Method in brief: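 P450-Glo CYP2C19 system: enzyme-substrate mix with compound 10 min at room temperature, then NADPH regeneration solution, 1 h at 37C. Proluciferin-to-luciferin conversion detected by luminescence after 20 min with detection reagent; ketoconazole as positive control.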

[7] = target: Nuclear receptor subfamily 1 group I member 2 (Homo sapiens) (UniProt O75469); test: Human pregnane X receptor (PXR) small molecule agonists, qHTS assay (AID 1346982); note: nearly all actives have a fitted effect of over 35% in size; note: potency is the fitted concentration of half-maximal effect
Chain of Nuclear receptor subfamily 1 group I member 2 (Homo sapiens) (O75469 whole entry, looked up): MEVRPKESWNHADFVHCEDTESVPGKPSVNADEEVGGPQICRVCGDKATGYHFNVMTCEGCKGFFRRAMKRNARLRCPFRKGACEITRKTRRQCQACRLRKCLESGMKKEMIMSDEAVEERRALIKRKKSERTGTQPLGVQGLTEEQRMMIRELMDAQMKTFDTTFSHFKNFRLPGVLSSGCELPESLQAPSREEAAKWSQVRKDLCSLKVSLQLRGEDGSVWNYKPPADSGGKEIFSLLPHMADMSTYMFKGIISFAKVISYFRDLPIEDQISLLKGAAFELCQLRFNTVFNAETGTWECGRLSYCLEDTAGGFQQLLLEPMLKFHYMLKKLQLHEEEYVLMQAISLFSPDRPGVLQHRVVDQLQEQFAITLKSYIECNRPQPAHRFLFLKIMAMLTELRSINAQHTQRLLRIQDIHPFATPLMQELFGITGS
Method in brief: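 Agonist mode qHTS: PXR-Luc HepG2 cells plated 5 hr before DMSO-dissolved compounds were pinned in, cultured 24 hr at 37 C, 5% CO2; ONE-Glo luminescence readout.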

[8] = target: Nuclear receptor subfamily 1 group I member 2 (Rattus norvegicus) (UniProt Q9R1A7); test: Rat pregnane X receptor (rPXR) activation by small molecules, qHTS assay (AID 1346983); details: rPXR luciferase reporter cells, One-Glo luminescence, 24 h; stronger effect = higher value; note: nearly all actives have a fitted effect of over 20% in size
Chain of Nuclear receptor subfamily 1 group I member 2 (Rattus norvegicus) (Q9R1A7 whole entry, looked up): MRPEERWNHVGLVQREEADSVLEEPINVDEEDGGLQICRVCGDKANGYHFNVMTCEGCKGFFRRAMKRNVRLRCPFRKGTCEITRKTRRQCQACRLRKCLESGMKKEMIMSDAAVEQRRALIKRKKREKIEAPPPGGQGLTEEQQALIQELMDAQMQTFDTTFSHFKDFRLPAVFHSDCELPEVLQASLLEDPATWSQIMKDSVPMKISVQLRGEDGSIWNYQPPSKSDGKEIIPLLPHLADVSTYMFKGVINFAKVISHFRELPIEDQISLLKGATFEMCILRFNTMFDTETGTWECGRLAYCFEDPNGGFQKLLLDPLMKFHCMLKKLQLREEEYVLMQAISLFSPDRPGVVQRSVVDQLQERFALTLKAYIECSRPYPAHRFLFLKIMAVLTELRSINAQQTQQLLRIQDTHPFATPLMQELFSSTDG
Method in brief: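 Cell-based rPXR activation assay: rPXR cells, 2,000 per well, rested 5hr at 37 C, then exposed to compounds in DMSO for 24 hr at 37 C. Luciferase activity read by One-Glo luminescence after 30 min at room temperature.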

[9] = target: Nuclear receptor subfamily 1 group I member 2 (Homo sapiens) (UniProt O75469); test: CYP3A4 induction through human pregnane X receptor (PXR) by small molecules, qHTS assay (AID 1346984); note: nearly all actives have a fitted effect of over 40% in size
Method in brief: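 Steps: seed DPX-2 cells, 5 hr at 37C; pin-transfer compounds; 24 hr at 37C; add Luciferin-IPA (3uM final), 3 hr at 37C; add One-Glo, 30 min RT; read luminescence.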

[10] = target: Nuclear receptor subfamily 1 group I member 2 (Homo sapiens) (UniProt O75469); test: Human pregnane X receptor (PXR) activation by small molecules, qHTS assay (AID 1346985); note: nearly all actives have a fitted effect of over 40% in size
Method in brief: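 DPX-2 cells (HepG2 co-transfected with a PXR response element and a CYP3A4-promoter luciferase construct) were seeded at 2,000 per well, rested 5 hr at 37C, then exposed to DMSO-dissolved compounds for 24 hr. Activation was read as luciferase luminescence.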

Row | SMILES | Potency [1] | Potency [2] | outcome [3] | Potency [4] | Potency [5] | Potency [6] | Potency [7] | max activation [8] | Potency [9] | outcome [10]
1 | CCCCCCCO | inactive | inactive | inactive | inactive | inactive | 72 µM (active) and inactive |  |  |  | 
2 | O=C(O)c1ccc(C(=O)O)c(C(=O)O)c1 | inactive | inactive |  | inactive | inactive | inactive | inactive |  |  | 
3 | CCCCCCCCCCCC(=O)OC | inactive | inactive |  | inactive | inactive | inactive | inactive |  |  | 
4 | CCCCCCCCCCN | inactive | inactive | inactive | inactive | 35.8 µM (active) and 12.6 µM (active) | 7.14 µM (active) and 5.64 µM (active) |  |  |  | 
5 | O=C(O)Cn1c(=O)n(Cc2ccc(Br)cc2F)c(=O)c2ccc(Cl)cc21 | inactive |  | inactive |  | inactive | inactive |  |  |  | 
6 | COCCCN | inactive | inactive | inactive | inactive | inactive | inactive |  |  |  | 
7 | CN(C)c1ccc(O)c2c1C[C@H]1C[C@H]3[C@H](N(C)C)C(=O)C(C(N)=O)=C(O)[C@@]3(O)C(=O)C1=C2O | inactive | 68.6 µM (active) and 29.8 µM (active) |  | 54.5 µM (active) and 29.8 µM (active) | inactive | inactive | inactive | -2.35% (inactive) | inactive | inactive
8 | CN(C)CCOC(=O)COc1ccc(Cl)cc1 | inactive |  | inactive | inactive | 35.5 µM (active) and 30.9 µM (active) |  |  | -3.66% (inactive) | inactive | inactive
9 | CSc1ccc(Cl)cc1 | inactive | inactive |  | inactive | inactive | inactive | inactive |  |  | 
10 | COc1ccc([N+](=O)[O-])cc1N | inactive | inactive | inactive |  | inactive | 35.7 µM (active) and 79.6 µM (active) |  |  |  | 
11 | Nc1nc(N)nc(-c2ccccc2)n1 | inactive | inactive |  | inactive | inactive | inactive |  |  |  | 
12 | CC1(C)S[C@@H]2[C@H](NC(=O)COc3ccccc3)C(=O)N2[C@H]1C(=O)O | inactive | inactive |  | inactive |  | inactive |  |  |  | 
13 | CCOC(=O)n1ccn(C)c1=S | inactive | inactive |  | inactive | inactive | inactive | inactive | -4.98% (inactive) | inactive | inactive
14 | NC(=S)NNC(N)=S | inactive | inactive | inactive |  | inactive | 34.7 µM (active) and inactive | inactive |  |  | 
15 | CC(=O)OCCOC(C)=O | inactive | inactive |  | inactive | inactive | inactive | inactive |  |  | 
16 | CCCOC(=O)c1ccccc1 | inactive | inactive |  | inactive | inactive | inactive |  | -6.55% (inactive) | inactive | inactive
17 | CC(C)(Oc1ccc(CCNC(=O)c2ccc(Cl)cc2)cc1)C(=O)O | inactive | inactive |  | inactive | inactive | inactive | inactive | -0.19% (inactive) | inactive | inactive
18 | CCCCCCCCCCCCCCCCO | inactive | inactive |  | inactive | inactive | inactive |  | -1.74% (inactive) | inactive | inactive
19 | O=C(O)/C=C/C(=O)O | inactive | inactive | inactive | inactive | 37.6 µM (active) and inactive | inactive |  |  |  | 
20 | CCO[Si](CCC#N)(OCC)OCC | inactive | inactive |  | inactive | inactive | inactive |  |  |  | 
21 | CN(C)c1ccc(Cc2ccc(N(C)C)cc2)cc1 | inactive |  |  | inactive | 40.1 µM (active) | 179 nM (active) and 356 nM (active) | 30.8 µM (active) and 43.3 µM (active) |  |  | 
22 | COc1ccc(C)cc1N | inactive | inactive |  | inactive | 24.3 µM (active) and 25.2 µM (active) | 38.6 µM (active) and 35.6 µM (active) |  |  |  | 
23 | CN1C(=O)CC[C@H]1c1cccnc1 | inactive | inactive |  | inactive |  | inactive |  | -3.2% (inactive) |  | 
24 | NCCN1CCNCC1 | inactive | inactive | inactive | inactive |  | inactive |  |  |  | 
25 | O=S(=O)(O)c1ccccc1 |  | inactive | inactive | inactive |  |  |  |  |  | 
26 | Cc1ccc(S(=O)(=O)N=C=O)cc1 |  | 6.73 µM (active) and inactive | inactive | 53.4 µM (active) and inactive | inactive | inactive | inactive |  |  | 
27 | O=C1c2ccccc2CCc2ccccc21 |  | inactive | inactive | inactive | inactive | 18.2 µM (active) and 7.76 µM (active) |  |  |  | 
28 | COc1cc(OC)c(C(=O)CCCN2CCCC2)c(OC)c1 |  | inactive |  | inactive |  | inactive |  | -3.14% (inactive) |  | 
29 | CC1(C)CC(N)CC(C)(CN)C1 (stereo not given) |  | inactive | inactive | inactive | 36.1 µM (active) and inactive | inactive |  |  |  | 
30 | CC(C)OP(=O)(CP(=O)(OC(C)C)OC(C)C)OC(C)C |  | inactive | inactive | inactive | inactive | 35.6 µM (active) and inactive |  |  |  | 
